Data on 6 compounds can be found in ChEMBL document CHEMBL1961873, “Compounds: GSK PKIS; Assays: Nanosyn kinase panel” (2012).

The target of assay [1] is Tyrosine-protein kinase Fyn (Homo sapiens) (UniProt P06241). Particulars: at 1 µM.
For assay [2], the target named is Tyrosine-protein kinase HCK (Homo sapiens) (UniProt P08631). The following applies: at 0.1 µM.
The target is the same in assay [3]. Particulars: at 1 µM.
In assay [4] the target is Insulin-like growth factor 1 receptor (Homo sapiens) (UniProt P08069). The following applies: at 0.1 µM.
Assay [5] has the same target. Particulars: at 1 µM.
The target of assay [6] is Insulin receptor (Homo sapiens) (UniProt P06213). Particulars: at 0.1 µM.
The target is the same in assay [7]. The following applies: at 1 µM.
Assay [8] has as its target Insulin receptor-related protein (Homo sapiens) (UniProt P14616). The following applies: at 0.1 µM.
For assay [9] the target is unchanged. The following applies: at 1 µM.
For assay [10], the target named is T1, Tyrosine-protein kinase ITK/TSK (Homo sapiens) (UniProt Q08881).
T1 sequence (whole entry): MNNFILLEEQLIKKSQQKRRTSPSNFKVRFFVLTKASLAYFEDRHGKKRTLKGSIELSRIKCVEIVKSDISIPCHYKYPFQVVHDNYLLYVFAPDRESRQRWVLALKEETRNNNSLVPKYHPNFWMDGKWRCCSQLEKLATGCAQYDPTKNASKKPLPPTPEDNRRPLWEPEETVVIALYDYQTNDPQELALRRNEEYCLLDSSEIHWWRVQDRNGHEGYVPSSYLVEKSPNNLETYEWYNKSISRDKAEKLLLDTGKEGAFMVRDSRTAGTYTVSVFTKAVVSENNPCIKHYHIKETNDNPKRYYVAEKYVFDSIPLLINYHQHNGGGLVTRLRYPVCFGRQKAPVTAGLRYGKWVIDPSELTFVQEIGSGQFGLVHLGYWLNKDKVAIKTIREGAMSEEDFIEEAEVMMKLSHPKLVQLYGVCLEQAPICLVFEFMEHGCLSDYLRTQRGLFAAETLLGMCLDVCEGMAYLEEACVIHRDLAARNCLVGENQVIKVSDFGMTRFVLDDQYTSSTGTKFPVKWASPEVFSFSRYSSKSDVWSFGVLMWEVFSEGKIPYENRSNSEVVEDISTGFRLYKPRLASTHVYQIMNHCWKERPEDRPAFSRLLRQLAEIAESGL
Particulars: at 0.1 µM.

The target in assay [11] is T1, Tyrosine-protein kinase ITK/TSK (Homo sapiens). Particulars: at 1 µM.
The target in assay [12] is Tyrosine-protein kinase JAK1 (Homo sapiens) (UniProt P23458). Particulars: at 0.1 µM.
Assay [13] has the same target. The following applies: at 1 µM.
The target of assay [14] is Tyrosine-protein kinase JAK2 (Homo sapiens) (UniProt O60674). The following applies: at 0.1 µM.
The target is the same in assay [15]. The following applies: at 1 µM.
In assay [16] the target is T2, Tyrosine-protein kinase JAK3 (Homo sapiens) (UniProt P52333).
T2 sequence (whole entry): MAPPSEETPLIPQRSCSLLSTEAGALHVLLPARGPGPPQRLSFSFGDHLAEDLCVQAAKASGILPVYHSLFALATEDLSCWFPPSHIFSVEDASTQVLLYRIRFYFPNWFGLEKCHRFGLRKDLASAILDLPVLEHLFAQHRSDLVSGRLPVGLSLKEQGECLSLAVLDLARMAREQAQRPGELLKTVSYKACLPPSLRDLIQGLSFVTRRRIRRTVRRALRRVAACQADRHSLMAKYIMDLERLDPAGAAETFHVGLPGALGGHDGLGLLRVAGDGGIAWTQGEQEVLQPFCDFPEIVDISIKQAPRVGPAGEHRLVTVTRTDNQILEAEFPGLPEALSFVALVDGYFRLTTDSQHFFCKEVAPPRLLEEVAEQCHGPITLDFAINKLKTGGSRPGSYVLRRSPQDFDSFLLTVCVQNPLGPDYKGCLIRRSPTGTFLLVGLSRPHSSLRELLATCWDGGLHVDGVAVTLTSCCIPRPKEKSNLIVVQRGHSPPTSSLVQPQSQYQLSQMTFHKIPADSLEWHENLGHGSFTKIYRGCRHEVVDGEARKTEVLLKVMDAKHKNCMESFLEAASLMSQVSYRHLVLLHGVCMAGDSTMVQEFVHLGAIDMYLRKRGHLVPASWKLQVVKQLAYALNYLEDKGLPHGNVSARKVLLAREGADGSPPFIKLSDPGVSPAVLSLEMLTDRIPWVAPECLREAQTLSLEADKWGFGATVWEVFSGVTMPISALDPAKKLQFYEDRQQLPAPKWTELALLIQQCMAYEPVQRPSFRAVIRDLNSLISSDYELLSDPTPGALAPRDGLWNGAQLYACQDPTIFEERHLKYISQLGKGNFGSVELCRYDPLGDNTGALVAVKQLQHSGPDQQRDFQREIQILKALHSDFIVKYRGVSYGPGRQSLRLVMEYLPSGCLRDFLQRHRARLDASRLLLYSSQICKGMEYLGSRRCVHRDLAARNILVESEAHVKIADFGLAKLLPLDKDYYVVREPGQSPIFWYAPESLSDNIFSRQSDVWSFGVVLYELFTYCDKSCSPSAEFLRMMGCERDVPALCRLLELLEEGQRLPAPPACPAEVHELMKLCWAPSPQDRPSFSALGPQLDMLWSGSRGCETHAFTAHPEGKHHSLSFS
The following applies: at 0.1 µM.

The target in assay [17] is T2, Tyrosine-protein kinase JAK3 (Homo sapiens). Particulars: at 1 µM.
The target in assay [18] is Vascular endothelial growth factor receptor 2 (Homo sapiens) (UniProt P35968). Particulars: at 0.1 µM.
The target is the same in assay [19]. Particulars: at 1 µM.
The target of assay [20] is Mast/stem cell growth factor receptor Kit (Homo sapiens) (UniProt P10721). The following applies: at 0.1 µM.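 Note: values are mean inhibition of KIT, from the GSK PKIS dataset.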

Structures are written as SMILES.

Chain of Vascular endothelial growth factor receptor 2 (Homo sapiens) (P35968 whole entry): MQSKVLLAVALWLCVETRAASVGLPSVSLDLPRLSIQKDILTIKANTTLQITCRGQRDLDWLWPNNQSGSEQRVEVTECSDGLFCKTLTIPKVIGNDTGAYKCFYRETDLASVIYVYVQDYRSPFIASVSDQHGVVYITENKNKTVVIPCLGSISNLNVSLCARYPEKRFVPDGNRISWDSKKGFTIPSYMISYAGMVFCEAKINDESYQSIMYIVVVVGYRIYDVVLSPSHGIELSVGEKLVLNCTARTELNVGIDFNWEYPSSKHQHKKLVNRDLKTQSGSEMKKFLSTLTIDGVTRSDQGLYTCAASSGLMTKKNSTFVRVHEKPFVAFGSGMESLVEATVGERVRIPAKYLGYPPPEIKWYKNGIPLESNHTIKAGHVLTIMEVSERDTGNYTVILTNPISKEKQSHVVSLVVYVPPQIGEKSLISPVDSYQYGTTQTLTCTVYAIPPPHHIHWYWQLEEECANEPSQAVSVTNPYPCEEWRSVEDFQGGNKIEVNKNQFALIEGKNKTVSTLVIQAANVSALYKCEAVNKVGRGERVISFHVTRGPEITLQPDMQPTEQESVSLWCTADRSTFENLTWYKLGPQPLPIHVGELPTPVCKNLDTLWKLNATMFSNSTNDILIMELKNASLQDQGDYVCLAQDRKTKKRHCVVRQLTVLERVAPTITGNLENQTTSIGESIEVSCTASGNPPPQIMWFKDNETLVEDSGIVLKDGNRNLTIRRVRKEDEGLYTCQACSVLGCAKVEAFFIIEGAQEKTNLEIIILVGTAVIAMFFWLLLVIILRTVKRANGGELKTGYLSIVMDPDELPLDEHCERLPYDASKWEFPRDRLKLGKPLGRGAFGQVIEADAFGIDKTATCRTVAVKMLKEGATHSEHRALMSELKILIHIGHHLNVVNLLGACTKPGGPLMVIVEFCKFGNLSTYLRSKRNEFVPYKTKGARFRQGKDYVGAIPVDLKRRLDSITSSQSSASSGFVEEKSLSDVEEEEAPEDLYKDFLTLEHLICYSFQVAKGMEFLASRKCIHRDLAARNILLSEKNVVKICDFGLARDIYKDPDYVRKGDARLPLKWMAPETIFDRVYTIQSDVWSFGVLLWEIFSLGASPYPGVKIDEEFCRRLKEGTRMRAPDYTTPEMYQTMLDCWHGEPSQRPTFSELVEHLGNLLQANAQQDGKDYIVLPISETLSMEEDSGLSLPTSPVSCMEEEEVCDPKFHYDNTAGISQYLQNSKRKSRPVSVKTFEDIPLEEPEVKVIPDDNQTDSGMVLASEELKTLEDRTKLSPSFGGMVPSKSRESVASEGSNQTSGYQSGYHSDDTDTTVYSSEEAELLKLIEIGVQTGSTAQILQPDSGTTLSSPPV
Chain of Tyrosine-protein kinase HCK (Homo sapiens) (P08631 2-526 limits assumed): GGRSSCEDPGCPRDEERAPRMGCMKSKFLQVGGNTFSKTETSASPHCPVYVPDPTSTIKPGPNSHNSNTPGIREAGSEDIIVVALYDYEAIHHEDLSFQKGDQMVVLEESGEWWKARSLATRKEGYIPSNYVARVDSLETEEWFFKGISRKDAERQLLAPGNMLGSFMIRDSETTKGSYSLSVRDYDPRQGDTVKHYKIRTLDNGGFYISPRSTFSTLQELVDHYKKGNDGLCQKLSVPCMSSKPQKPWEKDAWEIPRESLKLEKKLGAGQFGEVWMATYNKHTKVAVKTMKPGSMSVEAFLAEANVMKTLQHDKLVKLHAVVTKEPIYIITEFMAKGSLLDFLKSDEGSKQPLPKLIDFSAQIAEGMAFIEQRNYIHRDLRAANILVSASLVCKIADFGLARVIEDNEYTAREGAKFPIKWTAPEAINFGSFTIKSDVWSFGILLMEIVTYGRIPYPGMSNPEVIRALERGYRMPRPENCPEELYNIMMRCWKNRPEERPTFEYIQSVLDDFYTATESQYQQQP
Chain of Mast/stem cell growth factor receptor Kit (Homo sapiens) (P10721 whole entry): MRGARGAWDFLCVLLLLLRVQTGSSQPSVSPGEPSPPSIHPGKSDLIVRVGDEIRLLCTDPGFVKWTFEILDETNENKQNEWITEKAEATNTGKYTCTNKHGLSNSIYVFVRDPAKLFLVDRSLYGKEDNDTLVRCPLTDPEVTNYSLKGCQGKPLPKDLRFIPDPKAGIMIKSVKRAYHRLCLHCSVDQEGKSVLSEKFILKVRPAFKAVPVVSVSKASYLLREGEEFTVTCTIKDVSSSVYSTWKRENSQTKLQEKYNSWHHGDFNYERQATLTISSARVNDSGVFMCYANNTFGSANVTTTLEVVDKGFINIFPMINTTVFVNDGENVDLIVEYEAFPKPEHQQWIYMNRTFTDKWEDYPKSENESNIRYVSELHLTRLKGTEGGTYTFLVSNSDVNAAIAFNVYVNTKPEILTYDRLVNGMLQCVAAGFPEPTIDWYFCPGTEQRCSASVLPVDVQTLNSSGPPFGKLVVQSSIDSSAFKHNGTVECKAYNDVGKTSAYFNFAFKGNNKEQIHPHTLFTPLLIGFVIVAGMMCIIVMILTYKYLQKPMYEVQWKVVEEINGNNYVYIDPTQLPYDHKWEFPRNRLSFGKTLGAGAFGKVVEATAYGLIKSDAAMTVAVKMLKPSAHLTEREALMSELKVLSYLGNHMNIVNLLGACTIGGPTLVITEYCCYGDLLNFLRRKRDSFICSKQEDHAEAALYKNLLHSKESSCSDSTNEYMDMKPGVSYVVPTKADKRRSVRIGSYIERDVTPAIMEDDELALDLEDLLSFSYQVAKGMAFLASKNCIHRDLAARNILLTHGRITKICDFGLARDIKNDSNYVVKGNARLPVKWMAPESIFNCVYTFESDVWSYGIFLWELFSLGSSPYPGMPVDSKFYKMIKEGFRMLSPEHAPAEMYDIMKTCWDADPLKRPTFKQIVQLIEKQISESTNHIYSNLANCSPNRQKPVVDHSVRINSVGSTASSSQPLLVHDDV
Chain of Tyrosine-protein kinase Fyn (Homo sapiens) (P06241 2-537 limits assumed): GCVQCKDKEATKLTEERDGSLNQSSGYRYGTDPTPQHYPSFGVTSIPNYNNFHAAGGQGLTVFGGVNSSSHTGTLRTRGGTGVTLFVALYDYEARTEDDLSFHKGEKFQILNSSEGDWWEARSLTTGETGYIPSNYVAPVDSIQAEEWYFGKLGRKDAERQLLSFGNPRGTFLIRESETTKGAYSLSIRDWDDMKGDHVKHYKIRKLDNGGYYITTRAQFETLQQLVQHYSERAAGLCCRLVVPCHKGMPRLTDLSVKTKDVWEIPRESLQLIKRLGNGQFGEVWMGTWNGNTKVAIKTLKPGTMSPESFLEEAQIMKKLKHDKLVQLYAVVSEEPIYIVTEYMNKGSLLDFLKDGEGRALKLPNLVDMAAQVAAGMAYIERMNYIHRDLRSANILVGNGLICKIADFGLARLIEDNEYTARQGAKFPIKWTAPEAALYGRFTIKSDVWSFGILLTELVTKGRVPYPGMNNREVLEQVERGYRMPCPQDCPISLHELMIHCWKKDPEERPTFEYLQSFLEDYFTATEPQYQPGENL
Chain of Tyrosine-protein kinase JAK2 (Homo sapiens) (O60674 whole entry): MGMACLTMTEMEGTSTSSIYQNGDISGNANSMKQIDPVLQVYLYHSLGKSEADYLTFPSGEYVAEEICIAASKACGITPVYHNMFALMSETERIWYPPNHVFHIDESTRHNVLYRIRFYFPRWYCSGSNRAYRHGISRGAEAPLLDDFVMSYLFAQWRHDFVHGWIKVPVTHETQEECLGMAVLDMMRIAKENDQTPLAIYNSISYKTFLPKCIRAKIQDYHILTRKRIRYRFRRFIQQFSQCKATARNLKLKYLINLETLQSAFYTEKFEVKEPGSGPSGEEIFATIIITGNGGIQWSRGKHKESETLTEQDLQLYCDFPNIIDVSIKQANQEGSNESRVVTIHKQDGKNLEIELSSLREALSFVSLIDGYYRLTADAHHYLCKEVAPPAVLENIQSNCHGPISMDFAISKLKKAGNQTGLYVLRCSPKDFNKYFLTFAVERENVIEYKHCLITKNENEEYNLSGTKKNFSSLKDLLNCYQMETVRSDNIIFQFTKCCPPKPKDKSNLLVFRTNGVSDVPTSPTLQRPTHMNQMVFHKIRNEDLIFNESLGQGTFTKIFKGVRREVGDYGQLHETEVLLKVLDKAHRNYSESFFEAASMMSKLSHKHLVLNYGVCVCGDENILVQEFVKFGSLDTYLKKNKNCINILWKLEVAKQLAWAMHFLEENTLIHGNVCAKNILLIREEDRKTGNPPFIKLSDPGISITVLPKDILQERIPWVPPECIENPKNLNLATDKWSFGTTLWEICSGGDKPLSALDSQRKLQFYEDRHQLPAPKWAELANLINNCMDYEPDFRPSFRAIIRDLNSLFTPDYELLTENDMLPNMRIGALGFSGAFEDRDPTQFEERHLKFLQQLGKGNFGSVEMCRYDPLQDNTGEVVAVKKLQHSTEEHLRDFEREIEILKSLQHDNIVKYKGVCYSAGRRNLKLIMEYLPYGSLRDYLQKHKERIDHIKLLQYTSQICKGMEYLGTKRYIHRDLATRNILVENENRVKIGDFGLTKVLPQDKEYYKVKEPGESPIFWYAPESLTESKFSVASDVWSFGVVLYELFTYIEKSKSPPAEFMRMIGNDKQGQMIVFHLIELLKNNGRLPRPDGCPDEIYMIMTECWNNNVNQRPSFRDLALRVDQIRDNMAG

In general, inhibition refers to the drop in the measured response relative to a control, in per cent. As to `CCN(CC)S(=O)(=O)c1ccc(OC)c(Nc2ncc(-c3ccccc3)o2)c1`, the inhibition in [1] is 45.2%; in assay [2], 7.41%; in [3], 28.1%; in [4] it was 7.86%; in assay [5] it was 7.98%; in assay [6] it was 2.78%. In addition, the inhibition in assay [7] was 2.35%; in [8], 0.57%; in assay [9] it was 0.72%; in assay [10], 0.31%; in [11], 2.62%; in assay [12], 1.87%. Moreover, the inhibition in [13] is 0.33%; in assay [14], 0.36%; in [15], 1.73%; in assay [16], -0.47%; in [17], 2.16%; in assay [18], 31.3%. The inhibition worked out at 68% in [19] and 33.5% in assay [20].

With `COc1ccc2c(-c3ccnc(Nc4cccc(OC(F)(F)F)c4)n3)cnn2n1`, the inhibition in [1] is 7.69%; in assay [2], 5.89%; in assay [3] it was 11.3%; in assay [4], 3.31%; in assay [5], 5.36%; in [6] it was 4.34%. The inhibition in assay [7] was 8.18%; in [8], 4.74%; in [9], 3.42%; in assay [10] it was 1.46%; in assay [11], 2.38%; in [12], 4.66%. Besides, the inhibition in [13] is 13%; in [14] it was 1.65%; in assay [15], 10.9%; in assay [16], -0.93%; in assay [17], 2.75%; in [18] it was 6.22%. Also, the inhibition came out at 14.8% in assay [19] and 10.7% in [20].

Take `COc1cccc(-n2ncc3c(N/N=C/c4ccc(F)cc4)ncnc32)c1`: the inhibition in assay [1] was 31.1%; in assay [2], 6.41%; in assay [3] it was 17.5%; in [4] it was 2.52%; in assay [5] it was 3.62%; in [6], -0.02%. The inhibition in assay [7] was 2.69%; in assay [8], 2.92%; in assay [9], 2.32%; in [10], 1.34%; in [11], 2.7%; in assay [12] it was 4.84%. Besides, the inhibition in [13] was 6.9%; in assay [14], 1.38%; in assay [15], 4.42%; in [16], -1.52%; in assay [17] it was 1.02%; in assay [18], 8.15%. In addition, the inhibition worked out at 20.6% in [19] and 5.42% in assay [20].

As for `COc1cc2c(cc1Nc1nc(Nc3ccsc3C(N)=O)c3cc[nH]c3n1)N(C(=O)CN(C)C)CCC2(C)C`, the inhibition in assay [1] was determined as 1.15%; in assay [2], 6.46%; in [3], 12.9%; in assay [4] it was 98.1%; in [5] it was 97.1%; in assay [6] it was 98.7%. Besides, the inhibition was 98% in assay [7]; 98% in assay [8]; 97.9% in [9]; 1.74% in [10]; 3.88% in [11]; 4.13% in assay [12]. Also, the inhibition in [13] is 2.78%; in [14], 0.97%; in assay [15], 0.03%; in assay [16] it was 0.41%; in [17] it was 1.42%; in assay [18], 8.34%. Besides, the inhibition in assay [19] came out at 14.1%; in [20], 18.8%.

For `CCNC(=O)O[C@H]1CN[C@H](C#Cc2cc3ncnc(Nc4ccc(OCc5cccc(F)c5)c(Cl)c4)c3s2)C1`, the inhibition in assay [1] was found to be 1.8%; in [2] it was 5.66%; in assay [3], 5.6%; in assay [4], 3.27%; in assay [5] it was 2.91%; in [6] it was 0.78%. Further, the inhibition in assay [7] was 6.61%; in assay [8], 0.8%; in assay [9], 1.47%; in assay [10] it was 1.32%; in [11], 1.96%; in [12], 7.02%. The inhibition in assay [13] was -0.58%; in assay [14], 3.47%; in assay [15], 2.64%; in assay [16], -1.24%; in assay [17], 1.79%; in assay [18] it was 6.2%. Moreover, the inhibition came out at 4.4% in [19] and 4.29% in assay [20].

Consider `Cc1ccc2c(-c3ccnc(Nc4ccccc4)n3)c(-c3ccc(F)cc3)nn2n1`, for which the inhibition amounted to 68.9% in [1]; 11.9% in assay [2]; 43.9% in [3]; 1.92% in assay [4]; 5.18% in [5]; 1.31% in assay [6]. Moreover, the inhibition in [7] was 7.57%; in assay [8], 4.42%; in [9], 2.61%; in assay [10], 1.54%; in assay [11], 2.3%; in assay [12], 3.23%. The inhibition in [13] is -5.84%; in [14] it was 1.55%; in assay [15] it was 2.93%; in assay [16], -0.48%; in assay [17], 2.61%; in [18] it was 21%. Further, the inhibition in [19] came to 64%; in [20], 23.8%.
